Experimental data as given in PubChem BioAssay (NCI).
This is part of a sample that, as a whole, favours compounds with a hit. Of some 79,000 tested, about 15% had one in any assay. Values without a mark were called inactive. Active and inactive are the calls of the source. Rule as the data show it: active = growth inhibition above about 70%; inactive = the rest.

Assay: NCI Yeast Anticancer Drug Screen. Data for the rad18 strain (AID 177)
Conditions: S. cerevisiae rad18 mutant growth inhibition; at 11.0 µM; stronger effect = higher value
Method in brief: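 A genetically defined yeast mutant impaired in DNA damage repair was treated with test compounds, then its growth was measured against cultures receiving vehicle alone.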

| Compound | growth inhibition |
| --- | --- |
| CN(C)c1ccc(C2CC(C)(O)Oc3cc4c(cc32)OCO4)cc1 (stereo unspecified) | 89% (active) |
| O=P(NC1CCCCC1)(OCc1ccccc1)OCc1ccccc1 | 13% |
| COc1oc(C(=O)NC2CCCCC2)c(-c2ccc(Cl)cc2)c1S(=O)(=O)c1ccccc1 | 46% |
| C[Si](C)(C)/C=C/CCNC(C#N)c1ccccc1 (stereo unspecified) | 27% |
| CCOc1ccc(NC(=O)C2=C(C)NC(C)=C(C(=O)Nc3ccc(OCC)cc3)C2c2cccc([N+](=O)[O-])c2)cc1 | 3% |
| CN(C)CCOC1(Cc2ccc(F)cc2)CCC(C(C)(C)C)CC1 (stereo unspecified) | -2% |
| CC1(C)CC(=O)C(/C=N/c2nc(-c3ccccc3)cs2)=C(O)C1 | 72% (active) |
| CC(=O)Nc1ccc2c(c1)Cc1cc(N=C3C=CC(=O)O3)ccc1-2 | 91% (active) |
| O=C1C=C(Cl)C(=O)C(c2ccc(Cl)cc2)=C1 | 53% |
| CNCCCNc1c2ccccc2nc2cccc([N+](=O)[O-])c12 | 93% (active) |
| CCCCCCCCCCCC(O)S(=O)(=O)O (stereo unspecified) | -2% |
| CC(C)OC(=O)c1ccc(CCc2cc(O)c(Br)cc2O)cc1 | 59% |
| CCc1cc(O)c(Cl)c(C)c1Cl | -40% |
| C(=Nc1ccc(-c2cc(-c3ccccc3)nc3ccc4ccccc4c23)cc1)c1ccccc1 | 44% |
| CSc1nc(C)c(CCOC(C)=O)c(N=P(c2ccccc2)(c2ccccc2)c2ccccc2)n1 | 4% |
| CS(=O)(=O)SCc1ccc([N+](=O)[O-])cc1 | 90% (active) |
| COC1=C(OC)C(=O)C(Sc2ccc3ccccc3c2)=CC1=O | 58% |
| COc1nc2c(c(=O)n1C)N=C(c1ccccc1)[C@H](C(CC(=O)c1ccccc1)c1ccccc1)C(c1ccccc1)N2 (stereo partly specified) | 50% |
| Cc1cc(-c2cc(C)c(O)c(C(C)(C)C)c2)cc(C(C)(C)C)c1O | -26% |

| Compound | growth inhibition |
| --- | --- |
| Nc1cc(N)c(N=Nc2cccc3c(S(=O)(=O)O)cccc23)cc1N=Nc1cc([N+](=O)[O-])ccc1O | -23% |
| Nc1ccc(F)cc1S | 1% |
| COc1cc(C2SCC(=O)N2c2ccc(-c3ccc(-n4c(-c5ccccc5)nc5ccccc5c4=O)cc3)cc2)ccc1O (stereo unspecified) | 0% |
| Nc1ncnc2c1ncn2C1OC(CO)CC1O (stereo unspecified) | 52% |
| COc1cc(CSc2ccc(O)cc2)cc(O)c1O | 2% |
| CCOC(=O)C1N=[N+](c2ccccc2)C(=O)/C1=C\n1c(=S)[nH]c2ccc([N+](=O)[O-])cc21 (stereo unspecified) | 3% |
| CNC(=O)OCc1c(COC(=O)NC)c2n(c1C)-c1ccc(OC)cc1CCC2 | -48% |
| O=C(NNc1ccccc1)c1ccc(Cl)c(Cl)c1 | 6% |
| Cc1ccc(CC2(OCCN(C)C)CCC(C(C)(C)C)CC2)cc1 (stereo unspecified) | -12% |
| C[C@]12CC[C@H](O)CC1=CC[C@@H]1C2CC[C@]2(C)C(=O)NC(=O)CC12 (stereo partly specified) | -23% |
| CCCC/C=C/C(C)(C(=O)OCC)C(=O)OCC | 6% |
| CCc1c(Cl)c(C)cc(O)c1Cl | -23% |
| O=C(/C=C(/c1ccccc1)N1CCCCC1)c1ccccc1 | 3% |
| CCCC(=O)Oc1ccc(/C=N/NC(N)=S)nc1 | -2% |
| CCc1nc2ccc(NCCN(C)C)c3c(=O)c4ccccc4n1c23 | 44% |
| Cc1sc2ccc3ccccc3c2[n+]1C | 2% |
| COc1c(O)c(C=O)c(Br)c(C=O)c1O | 5% |
| Cc1ccc(Cl)cc1NC(=O)OCCN(C)C(=O)Nc1cc(Cl)ccc1C | -33% |
| Cc1nc2ccccc2nc1NNc1ccccc1 | -5% |

Same assay, conditions: S. cerevisiae rad18 mutant growth inhibition; at 33.0 µM; stronger effect = higher value

| Compound | growth inhibition |
| --- | --- |
| CN(C)c1ccc(C2CC(C)(O)Oc3cc4c(cc32)OCO4)cc1 (stereo unspecified) | 92% (active) |
| O=P(NC1CCCCC1)(OCc1ccccc1)OCc1ccccc1 | 26% |
| COc1oc(C(=O)NC2CCCCC2)c(-c2ccc(Cl)cc2)c1S(=O)(=O)c1ccccc1 | 85% (active) |
| C[Si](C)(C)/C=C/CCNC(C#N)c1ccccc1 (stereo unspecified) | 23% |
| CCOc1ccc(NC(=O)C2=C(C)NC(C)=C(C(=O)Nc3ccc(OCC)cc3)C2c2cccc([N+](=O)[O-])c2)cc1 | 45% |
| CN(C)CCOC1(Cc2ccc(F)cc2)CCC(C(C)(C)C)CC1 (stereo unspecified) | 18% |
| CC1(C)CC(=O)C(/C=N/c2nc(-c3ccccc3)cs2)=C(O)C1 | 88% (active) |
| CC(=O)Nc1ccc2c(c1)Cc1cc(N=C3C=CC(=O)O3)ccc1-2 | 99% (active) |
| O=C1C=C(Cl)C(=O)C(c2ccc(Cl)cc2)=C1 | 96% (active) |
| CNCCCNc1c2ccccc2nc2cccc([N+](=O)[O-])c12 | 95% (active) |
| CCCCCCCCCCCC(O)S(=O)(=O)O (stereo unspecified) | -1% |
| CC(C)OC(=O)c1ccc(CCc2cc(O)c(Br)cc2O)cc1 | 96% (active) |
| CCc1cc(O)c(Cl)c(C)c1Cl | -27% |
| C(=Nc1ccc(-c2cc(-c3ccccc3)nc3ccc4ccccc4c23)cc1)c1ccccc1 | 68% |
| CSc1nc(C)c(CCOC(C)=O)c(N=P(c2ccccc2)(c2ccccc2)c2ccccc2)n1 | 3% |
| CS(=O)(=O)SCc1ccc([N+](=O)[O-])cc1 | 99% (active) |
| COC1=C(OC)C(=O)C(Sc2ccc3ccccc3c2)=CC1=O | 92% (active) |
| COc1nc2c(c(=O)n1C)N=C(c1ccccc1)[C@H](C(CC(=O)c1ccccc1)c1ccccc1)C(c1ccccc1)N2 (stereo partly specified) | 46% |
| Cc1cc(-c2cc(C)c(O)c(C(C)(C)C)c2)cc(C(C)(C)C)c1O | 29% |

| Compound | growth inhibition |
| --- | --- |
| Nc1cc(N)c(N=Nc2cccc3c(S(=O)(=O)O)cccc23)cc1N=Nc1cc([N+](=O)[O-])ccc1O | -16% |
| Nc1ccc(F)cc1S | 71% (active) |
| COc1cc(C2SCC(=O)N2c2ccc(-c3ccc(-n4c(-c5ccccc5)nc5ccccc5c4=O)cc3)cc2)ccc1O (stereo unspecified) | 3% |
| Nc1ncnc2c1ncn2C1OC(CO)CC1O (stereo unspecified) | 82% (active) |
| COc1cc(CSc2ccc(O)cc2)cc(O)c1O | -10% |
| CCOC(=O)C1N=[N+](c2ccccc2)C(=O)/C1=C\n1c(=S)[nH]c2ccc([N+](=O)[O-])cc21 (stereo unspecified) | 7% |
| CNC(=O)OCc1c(COC(=O)NC)c2n(c1C)-c1ccc(OC)cc1CCC2 | 96% (active) |
| O=C(NNc1ccccc1)c1ccc(Cl)c(Cl)c1 | 37% |
| Cc1ccc(CC2(OCCN(C)C)CCC(C(C)(C)C)CC2)cc1 (stereo unspecified) | 36% |
| C[C@]12CC[C@H](O)CC1=CC[C@@H]1C2CC[C@]2(C)C(=O)NC(=O)CC12 (stereo partly specified) | 77% (active) |
| CCCC/C=C/C(C)(C(=O)OCC)C(=O)OCC | 13% |
| CCc1c(Cl)c(C)cc(O)c1Cl | -46% |
| O=C(/C=C(/c1ccccc1)N1CCCCC1)c1ccccc1 | 9% |
| CCCC(=O)Oc1ccc(/C=N/NC(N)=S)nc1 | -8% |
| CCc1nc2ccc(NCCN(C)C)c3c(=O)c4ccccc4n1c23 | 63% |
| Cc1sc2ccc3ccccc3c2[n+]1C | -1% |
| COc1c(O)c(C=O)c(Br)c(C=O)c1O | 24% |
| Cc1ccc(Cl)cc1NC(=O)OCCN(C)C(=O)Nc1cc(Cl)ccc1C | -37% |
| Cc1nc2ccccc2nc1NNc1ccccc1 | 30% |
